Compounds with a hit are over-represented: about 10% of the library has one in this group of screens.
hNpr1 antagonist: antagonists of human natriuretic peptide receptor Npr1 | P16066 | HEK293 hNpr1 GloSensor cGMP, ANP-stimulated luminescence | Potency, µM (top dose mostly 46.3 µM), inactives show at the highest dose activity change, negative = inhibition, actives largely listed as inhibitors | hit rate 1.6% among 76,000 | AID 1347048; calls by dose curve; further: nearly all actives have a fitted effect of over 60% in size
Target sequence (P16066 whole entry, looked up): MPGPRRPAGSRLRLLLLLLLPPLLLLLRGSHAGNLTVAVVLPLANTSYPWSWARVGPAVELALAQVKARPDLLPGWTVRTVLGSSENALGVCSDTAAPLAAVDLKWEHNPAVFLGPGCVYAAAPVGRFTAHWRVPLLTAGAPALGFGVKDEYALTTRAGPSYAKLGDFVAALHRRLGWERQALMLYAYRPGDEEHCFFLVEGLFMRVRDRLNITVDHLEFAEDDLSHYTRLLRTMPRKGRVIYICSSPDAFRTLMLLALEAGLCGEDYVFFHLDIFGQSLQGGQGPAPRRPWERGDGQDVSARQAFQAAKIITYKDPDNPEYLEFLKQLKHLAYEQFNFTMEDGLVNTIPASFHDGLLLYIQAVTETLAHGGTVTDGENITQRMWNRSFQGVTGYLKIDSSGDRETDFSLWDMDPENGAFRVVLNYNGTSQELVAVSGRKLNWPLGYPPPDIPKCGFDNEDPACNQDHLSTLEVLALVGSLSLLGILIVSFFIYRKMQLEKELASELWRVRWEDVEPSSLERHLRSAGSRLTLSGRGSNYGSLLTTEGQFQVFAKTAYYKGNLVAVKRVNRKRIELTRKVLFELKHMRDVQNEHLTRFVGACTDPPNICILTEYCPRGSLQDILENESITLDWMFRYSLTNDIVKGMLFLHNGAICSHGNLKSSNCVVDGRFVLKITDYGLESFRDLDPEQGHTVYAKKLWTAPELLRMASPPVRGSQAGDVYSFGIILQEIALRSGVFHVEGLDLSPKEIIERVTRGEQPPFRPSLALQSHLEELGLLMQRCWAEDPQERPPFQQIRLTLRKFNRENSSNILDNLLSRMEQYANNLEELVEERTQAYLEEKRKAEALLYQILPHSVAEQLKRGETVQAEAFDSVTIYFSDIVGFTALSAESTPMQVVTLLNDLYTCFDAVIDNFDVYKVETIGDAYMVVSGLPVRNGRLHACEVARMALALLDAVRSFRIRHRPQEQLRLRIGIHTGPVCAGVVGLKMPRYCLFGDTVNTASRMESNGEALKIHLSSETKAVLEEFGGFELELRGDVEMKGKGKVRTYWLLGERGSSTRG
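Compound pre-incubated 30 min at room temperature on GloSensor-loaded HEK293 cells stably carrying hNpr1 and the pGS-40F cGMP biosensor. Stimulation uses hNppA at 0.1 nM final; luminescence is taken at baseline and 20 min post-agonist.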
HEK cytotox: cytotoxic compounds in HEK 293 cells; HEK 293 viability, ATP luminescence (CellTiter-Glo), 48-72 h; Potency, µM (series often up to 115 µM), for inactives: at the highest dose activity change, negative = cytotoxicity, actives largely listed as inhibitors; hit rate 6.6% among 94,000; further: nearly all actives have a fitted effect of over 60% in size
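Cells seeded first (HEK 293, 250 cells/well), then compound added by pintool. Incubation ran 48 or 72 hr at 37 degree Celsius. CellTiter-Glo was added and luminescence imaged after 10 min at room temperature.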
NIH3T3 tox: NIH 3T3 cell cytotoxicity; AID 1345082; Potency, µM (series often up to 96.7 µM), for the others: at the highest dose activity change, negative = cytotoxicity, actives largely listed as inhibitors; NIH 3T3 viability, CellTiter-Glo ATP luminescence, 48-72 h; hit rate 4.3% among 94,000; further: nearly all actives have a fitted effect of over 55% in size
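Mouse fibroblast NIH 3T3 cells, 400 per well, received compound via pintool and were incubated for 48 or 72 hr prior to CellTiter-Glo ATP luminescence measurement.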
Luciferase inh: blocks purified firefly luciferase enzyme activity; P08659; purified P. pyralis luciferase, luminescence, biochemical; Potency, µM (titrated, usually from 115 µM), usual class: inhibitors; hit rate 2.5% among 76,000; further: nearly all actives have a fitted effect of over 65% in size
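Purified P. pyralis luciferase (10nM final) in 50mM Tris acetate pH 7.5, 10mM Mg acetate, 0.01% Tween-20, 0.05% BSA with 10uM D-luciferin and 10uM ATP. Compounds titrated qHTS. Luminescence imaged on CCD.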
GPT2 inh: GPT2 alanine aminotransferase inhibition | Recombinant GPT2, coupled pyruvate oxidase/HRP Amplex Red fluorescence | Potency, µM (top dose mostly 57.7 µM), for the others: at the highest dose activity change, negative = inhibition, actives largely listed as inhibitors | hit rate 0.25% among 100,000; further: nearly all actives have a fitted effect of over 60% in size
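Inhibition is scored from Amplex Red fluorescence generated when pyruvate oxidase and HRP act on pyruvate released by GPT2. Reactions contain 10ng/uL enzyme, 250uM a-KG and 2mM L-alanine and run 30 min at room temperature.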
* hit, by the source's call; i = inactive; u = inconclusive; x = no result shown; ! = not active in a repeat; [ ] = dose if it differs, or a comment. Unless noted, the call rests on the fitted dose curve; in most records, active means well fitted curve in the direction sought with a large enough effect; inconclusive means small, poorly fitted or top-dose-only effect, or another doubt; inactive means no such curve, though single readings can be large; an effect the other way counts as inactive or inconclusive. On the % scale 0 is the no-effect control and ±100 the full control effect; potency means the concentration at half of the fitted maximal effect.

SMILES	hNpr1 antagonist	HEK cytotox	NIH3T3 tox	Luciferase inh	GPT2 inh
COc1ccccc1-c1cc2c(nc1-c1ccccc1)nc(C(=O)NC1CCN(C)CC1)n2C	-17.7%	35.5µM*	20µM*	i	0.6%
COc1ccc(CN2C(=O)[C@@H]3C[C@@H](CN3Cc3ccccc3)Oc3ccccc32)cc1	-22.5%[70.6 µM]	50.1µM*	u	i	-10.0%[88.5 µM]
CCOc1ccc(NC(=O)N(C)CC2CCOCC2)cc1	2.2%	-6.5%	i	i	i
O=C(c1ccc(Cl)cc1)N1CC2(CCCN(Cc3ccccn3)C2)Cc2ccccc21 (stereo not given)	x	31.6µM*	u	x	i
O=[S+]([O-])(NC1CCN(c2nccc(Nc3ccccc3F)n2)CC1)c1cccs1	x	44.7µM*	44.7µM*	x	-2.2%
Cn1ncc2c(C(=O)NCc3ccccc3)cc(-c3cccc(F)c3)nc21	x	39.8µM*	u	x	x
CCn1c2c(c(=O)n1-c1ccccc1)CCN(C(=O)C1CCC1)C2	-21.7%[70.6 µM]	-7.7%[172 µM]	u	i	-3.5%[88.5 µM]
Cc1ccc(-n2c(C3CCN(C(=O)c4cccc(F)c4)CC3)n[nH]c2=O)cc1	3.0%	12.4%	35.5µM*	i	i
CN1C[C@H](C(=O)Nc2cccc(Cl)c2)C[C@H]1c1cccc(C(F)(F)F)c1	-22.1%[70.6 µM]	35.5µM*	31.6µM*	i	-13.0%[88.5 µM]
COC(=O)CNC(=O)C1CCCN(Cc2cccc(-c3ccc(F)cc3F)c2)C1 (stereo not given)	x	-27.5%	u	x	-5.6%
Cc1ccc2c(c1)C(N1CCN(C)CC1)=Nc1cccnc1N2	x	x	x	x	i
O=c1n(-c2ccncc2)nc2n1CCN(Cc1ccccc1)C2	-26.8%[70.6 µM]	79.4µM*	u	u	i
COc1ccc(OCc2nc(C3CN(C(=O)c4cccn4C)C3)no2)cc1	-0.3%	u	u	i	1.6%
O=C1[C@@H]2C[C@@H](CN2Cc2ccc(Cl)cc2)Oc2ccccc2N1Cc1ccccc1	u	63.1µM*	31.6µM*	i	4.0%[88.5 µM]
OC[C@@H]1CN(c2ccc(-c3nc(-c4cccc(C(F)(F)F)c4)no3)cn2)C[C@H]1CO	-23.4%	u	-29.8%	i	i
CC(=O)Oc1c(-c2ccc(NC(=O)C3CC3)cc2)c(-c2ccc3c(c2)OCO3)nn1-c1cccc(C)c1	-5.4%	u	u	i	14.1µM*
COCCN1CC(CO)C2(CCN(Cc3ccccc3C(F)(F)F)CC2)C1 (stereo not given)	4.5%	u	u	i	i
COc1ccc(Nc2ccnc(N3CCC(NC(=O)C4CC4)CC3)n2)cc1	x	u	-19.6%	x	i
COc1ccccc1-c1ccc(CN2CCCCC2C(=O)NC2CCCCC2)cc1 (stereo not given)	x	22.4µM*!	44.7µM*!	x	x
COc1ccccc1-c1nc(C(=O)NC2CC2)n2ccncc12	-22.4%[70.6 µM]	u	56.2µM*	i	-21.6%[88.5 µM]
COc1ccccc1CN1CCC2(CC1)COCCN2C(=O)OCc1ccccc1	-14.8%[70.6 µM]	u	u	i	-16.1%[88.5 µM]
CN1CCC(Cn2ccc3c(N4CCOCC4)nc(-c4cccc(N5CCOCC5)c4)cc32)CC1	-1.0%	u	31.6µM*	i	1.3%
CN(Cc1ccccc1)C(=O)C[C@@H]1CCNC[C@@H]1Cc1cc(COc2ccccc2)on1	-20.3%[70.6 µM]	50.1µM*	28.2µM*	i	0.6%[88.5 µM]
Cc1ccc2cc(CCC(=O)N3CCOCC3)c(=O)[nH]c2c1	-15.3%	-4.3%	3.0%	31.6µM*	i
Cc1nn(-c2ccccc2)c2c1C(C)N(C1CCN(C(=O)c3ccccc3)C1)C2=O (stereo not given)	x	44.7µM*	u	x	x
SMILES	hNpr1 antagonist	HEK cytotox	NIH3T3 tox	Luciferase inh	GPT2 inh
Cc1ccc(CN2CCC3(CC2)COCCN3C(=O)OCc2ccccc2)o1	1.1%[70.6 µM]	28.2µM*	44.7µM*	i	i
O=C(NCCc1ccccc1)c1ccc2nc(-c3ccccn3)oc2c1	x	89.1µM*	u	x	i
CCOC(=O)c1cccc(NC(=O)c2c(C)oc3ccn(Cc4ccc(F)cc4)c(=O)c23)c1	-5.0%	39.8µM*	u	i	-11.3%
CN1CCC(Cn2ccc3c(N4CCOCC4)nc(-c4ccc5cn[nH]c5c4)cc32)CC1	1.6%[70.6 µM]	100µM*	39.8µM*	i	2.7%[88.5 µM]
COc1ccc(-c2noc(Nc3cc(C)cc(C)c3)n2)cc1	-10.1%	u	u	u	i
O=C(NC1CCCc2nc(N3CCC(CO)CC3)ncc21)c1ccccn1 (stereo not given)	4.0%	-16.6%	-23.7%	i	2.3%
COc1ccccc1-c1cccc(CN2CCC(N[S+](=O)([O-])c3ccccc3)CC2)c1	x	39.8µM*	31.6µM*	x	i
O=C(Nc1ccc(Cl)cc1)N1CCCN(c2ccc3nnc(-c4ccccc4)n3n2)CC1	x	u	28.2µM*	x	x
CC1=C[C@@H](CNCCN(C)C)[C@H](C(C)C)C[C@H]1Cc1nnc(-c2ccc(C)cc2)o1	-3.1%[70.6 µM]	35.5µM*	35.5µM*	i	-3.3%[88.5 µM]
Cc1ccc(NC(=O)c2cc3cn(C(C)C)cc3s2)c(C)c1	-19.1%	u	-8.0%	i	-1.2%
C#CCNC(=O)c1cc(-c2cccc(C(F)(F)F)c2)c2cccn2n1	x	u	50.1µM*	x	i
O=C(Nc1ccccc1F)C1CCN(C(=O)c2ncn3c2COC(c2ccc(F)cc2)C3)CC1 (stereo not given)	-3.0%	-0.5%	i	u	-0.4%
Cc1noc2c(NCc3ccncc3)cc(-c3cccc(C(F)(F)F)c3)nc12	-1.6%[70.6 µM]	70.8µM*	50.1µM*	i	-14.4%[88.5 µM]
O=C(c1ccco1)N1CCc2c(nc(-c3ccc(F)cc3)[nH]c2=O)C1	-11.5%	2.9%	u	i	-7.9%
CCc1nc2c(c(-c3ccc(O)cc3)n1)CN(Cc1ccccc1OC)CC2	-18.2%	44.7µM*	u	i	-2.5%
COCC(=O)NC1CCN(c2nccc(Nc3ccc(C)cc3)n2)CC1	x	u	35.5µM*	x	i
CC(C)NC(=O)c1cc(-c2ccc(Cl)nc2)nc2c1cnn2C	x	u	22.4µM*	x	-41.3%
COc1ccc(Nc2cnc3ccc(-c4ccc(F)cc4)nn23)cc1	-2.2%[70.6 µM]	u	u	i	u
CC(C)c1ccc(C(=O)NCc2c[nH]c3ncccc23)cc1	-16.8%[70.6 µM]	u	u	u	-7.2%[88.5 µM]
COC(=O)c1ccc2nc(C[C@@H]3C[C@@H](C(C)C)[C@H](CNC(=O)CC(C)(C)CC(=O)O)C=C3C)[nH]c2c1	1.9%	u	u	i	-6.7%

Bioassay records: PubChem, National Center for Advancing Translational Sciences (NCATS)
